For 16 compounds, viability, luciferase signal and remaining NAD results are on record in PubChem BioAssay.

The nature of test [1]: ovarian cancer cell viability with rucaparib, profiling panel, oncology-focused library, rucaparib conditional (AID 1508598). As to conditions: patient-derived ovarian cancer cells, CellTiter-Glo viability, 144 h, stronger effect = lower value. (ATP-based viability assays read luminescence as a measure of living cells.)
For test [2], the target named is Mitogen-activated protein kinase 7 (Homo sapiens) (UniProt Q13164). The experiment in a line: ERK5 transactivation activators in reporter cells, primary screen, cell-based, HTS (AID 1508626;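 active = luciferase signal above three times the same-plate solvent-only control wells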;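 note: luciferase driven by Gal4-ERK5 fusion binding five Gal4 sites before minimal TATA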). The settings on record: HeLa Gal4-ERK5 transactivation, 18 h, at 5 µM, stronger effect = higher value.
Mitogen-activated protein kinase 7 (Homo sapiens), sequence (Q13164 whole entry, looked up, the tested form may be a part): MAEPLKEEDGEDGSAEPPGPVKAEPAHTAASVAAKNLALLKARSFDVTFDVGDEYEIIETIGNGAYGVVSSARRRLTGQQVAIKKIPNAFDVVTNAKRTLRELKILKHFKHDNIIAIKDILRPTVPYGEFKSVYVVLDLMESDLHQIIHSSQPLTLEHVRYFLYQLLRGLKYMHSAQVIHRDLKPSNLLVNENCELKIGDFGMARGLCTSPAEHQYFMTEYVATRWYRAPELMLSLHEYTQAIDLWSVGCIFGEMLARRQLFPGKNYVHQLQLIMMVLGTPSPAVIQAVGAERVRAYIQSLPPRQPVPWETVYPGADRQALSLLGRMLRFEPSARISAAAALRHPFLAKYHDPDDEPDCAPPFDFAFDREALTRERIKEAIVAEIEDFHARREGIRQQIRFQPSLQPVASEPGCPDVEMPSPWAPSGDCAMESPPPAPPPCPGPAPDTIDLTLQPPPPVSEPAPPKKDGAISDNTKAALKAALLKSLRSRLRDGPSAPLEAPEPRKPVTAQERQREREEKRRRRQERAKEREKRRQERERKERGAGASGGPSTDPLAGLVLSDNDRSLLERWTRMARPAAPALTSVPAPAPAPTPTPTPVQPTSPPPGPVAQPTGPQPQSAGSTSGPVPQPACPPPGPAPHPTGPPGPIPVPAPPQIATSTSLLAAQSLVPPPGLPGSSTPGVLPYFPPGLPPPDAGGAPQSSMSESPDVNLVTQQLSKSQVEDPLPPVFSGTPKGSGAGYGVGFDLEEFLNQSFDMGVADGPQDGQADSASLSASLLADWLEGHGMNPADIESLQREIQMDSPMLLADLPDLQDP
The target of test [3] is NAD(+) hydrolase SARM1 (Homo sapiens) (UniProt Q6SZW1). The experiment in a line: SARM1 TIR NADase inhibitors, cell lysate, NAD-Glo luminescence (AID 1508614;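 active = compound whose remaining NAD level is above about 45 nM, limit read from the data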;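 note: higher remaining NAD means stronger inhibition of SARM1 NADase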). The settings on record: SAM-TIR HEK293T lysate NADase, at 1 µM, stronger effect = higher value.
NAD(+) hydrolase SARM1 (Homo sapiens), sequence (Q6SZW1 whole entry, looked up): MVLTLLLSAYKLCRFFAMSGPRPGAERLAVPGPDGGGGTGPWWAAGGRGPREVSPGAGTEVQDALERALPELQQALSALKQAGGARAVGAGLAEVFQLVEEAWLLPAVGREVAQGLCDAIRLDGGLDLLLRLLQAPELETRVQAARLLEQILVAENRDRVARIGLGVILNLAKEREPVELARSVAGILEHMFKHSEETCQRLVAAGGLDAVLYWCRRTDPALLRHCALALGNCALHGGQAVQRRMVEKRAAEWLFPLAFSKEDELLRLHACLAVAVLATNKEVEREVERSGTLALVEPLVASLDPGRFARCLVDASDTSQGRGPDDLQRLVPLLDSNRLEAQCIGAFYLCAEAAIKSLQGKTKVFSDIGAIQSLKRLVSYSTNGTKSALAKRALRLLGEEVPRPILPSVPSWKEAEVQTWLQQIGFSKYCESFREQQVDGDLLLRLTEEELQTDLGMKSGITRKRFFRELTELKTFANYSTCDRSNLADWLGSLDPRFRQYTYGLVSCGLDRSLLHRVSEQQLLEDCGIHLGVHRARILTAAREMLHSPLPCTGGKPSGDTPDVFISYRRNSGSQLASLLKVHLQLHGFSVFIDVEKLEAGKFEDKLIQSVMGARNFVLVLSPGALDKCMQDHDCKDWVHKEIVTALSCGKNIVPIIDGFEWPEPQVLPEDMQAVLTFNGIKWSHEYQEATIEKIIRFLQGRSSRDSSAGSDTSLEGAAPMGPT
[4] abbreviates: at 0.000305 µM, OCI-C5x cells, with rucaparib 10 µM, 100% = cells with rucaparib alone.
Setting [5] is: at 0.000305 µM, OCI-C5x cells, without rucaparib.
Setting [6] is: at 0.000305 µM, OCI-P5x cells, with rucaparib 20 µM, 100% = cells with rucaparib alone.
Setting [7] is: at 0.000305 µM, OCI-P5x cells, without rucaparib.
Setting [8] is: at 0.00122 µM, OCI-C5x cells, with rucaparib 10 µM, 100% = cells with rucaparib alone.
The mark [9] stands for this setting: at 0.00122 µM, OCI-C5x cells, without rucaparib.
The mark [10] stands for this setting: at 0.00122 µM, OCI-P5x cells, with rucaparib 20 µM, 100% = cells with rucaparib alone.
[11] abbreviates: at 0.00122 µM, OCI-P5x cells, without rucaparib.
Setting [12] is: at 0.00488 µM, OCI-C5x cells, with rucaparib 10 µM, 100% = cells with rucaparib alone.
Setting [13] is: at 0.00488 µM, OCI-C5x cells, without rucaparib.
[14] abbreviates: at 0.00488 µM, OCI-P5x cells, with rucaparib 20 µM, 100% = cells with rucaparib alone.
Where [15] appears, read: at 0.00488 µM, OCI-P5x cells, without rucaparib.
[16] abbreviates: at 0.0195 µM, OCI-C5x cells, with rucaparib 10 µM, 100% = cells with rucaparib alone.
Setting [17] is: at 0.0195 µM, OCI-C5x cells, without rucaparib.
Where [18] appears, read: at 0.0195 µM, OCI-P5x cells, with rucaparib 20 µM, 100% = cells with rucaparib alone.
Where [19] appears, read: at 0.0195 µM, OCI-P5x cells, without rucaparib.
The mark [20] stands for this setting: at 0.0781 µM, OCI-C5x cells, with rucaparib 10 µM, 100% = cells with rucaparib alone.
Where [21] appears, read: at 0.0781 µM, OCI-C5x cells, without rucaparib.
[22] abbreviates: at 0.0781 µM, OCI-P5x cells, with rucaparib 20 µM, 100% = cells with rucaparib alone.
Where [23] appears, read: at 0.0781 µM, OCI-P5x cells, without rucaparib.
Where [24] appears, read: at 0.313 µM, OCI-C5x cells, with rucaparib 10 µM, 100% = cells with rucaparib alone.
Where [25] appears, read: at 0.313 µM, OCI-C5x cells, without rucaparib.
Where [26] appears, read: at 0.313 µM, OCI-P5x cells, with rucaparib 20 µM, 100% = cells with rucaparib alone.
Setting [27] is: at 0.313 µM, OCI-P5x cells, without rucaparib.
The mark [28] stands for this setting: at 1.25 µM, OCI-C5x cells, with rucaparib 10 µM, 100% = cells with rucaparib alone.
Where [29] appears, read: at 1.25 µM, OCI-C5x cells, without rucaparib.
The mark [30] stands for this setting: at 1.25 µM, OCI-P5x cells, with rucaparib 20 µM, 100% = cells with rucaparib alone.
[31] abbreviates: at 1.25 µM, OCI-P5x cells, without rucaparib.
Setting [32] is: at 5 µM, OCI-C5x cells, with rucaparib 10 µM, 100% = cells with rucaparib alone.
The mark [33] stands for this setting: at 5 µM, OCI-C5x cells, without rucaparib.
[34] abbreviates: at 5 µM, OCI-P5x cells, with rucaparib 20 µM, 100% = cells with rucaparib alone.
[35] abbreviates: at 5 µM, OCI-P5x cells, without rucaparib.

Values without a mark were called inactive. The source made the active and inactive calls.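 Rule for the calls, unless noted: active = normalized viability below 100% at a tested concentration; inactive = the rest.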

Broadly, the viability is a read-out of living cells in per cent, often relative to untreated cells. As for `CC(C)C[C@H](NP(=O)(O)O[C@@H]1O[C@@H](C)[C@H](O)[C@@H](O)[C@H]1O)C(=O)N[C@@H](Cc1c[nH]c2ccccc12)C(=O)O`, the viability in test [1] (setting [4]) is 124%; in test [1] (setting [5]), 113%; in test [1] (setting [6]) it was 105%; in test [1] (setting [7]), 99.9% (active); in test [1] (setting [8]), 127%; in test [1] (setting [9]) it was 113%. The viability was 97.2% (active) in test [1] (setting [10]); 103% in test [1] (setting [11]); 127% in test [1] (setting [12]); 116% in test [1] (setting [13]); 104% in test [1] (setting [14]); 96.5% (active) in test [1] (setting [15]). The viability in test [1] (setting [16]) is 122%; in test [1] (setting [17]) it was 106%; in test [1] (setting [18]), 101%; in test [1] (setting [19]), 93.9% (active); in test [1] (setting [20]) it was 121%; in test [1] (setting [21]) it was 107%. The viability in test [1] (setting [22]) is 99.3% (active); in test [1] (setting [23]), 96.3% (active); in test [1] (setting [24]), 124%; in test [1] (setting [25]), 103%; in test [1] (setting [26]), 98.1% (active); in test [1] (setting [27]), 98.7% (active). For the same compound, the viability in test [1] (setting [28]) is 132%; in test [1] (setting [29]) it was 117%; in test [1] (setting [30]) it was 94.3% (active); in test [1] (setting [31]) it was 91.1% (active); in test [1] (setting [32]), 123%; in test [1] (setting [33]) it was 104%. Also, the viability in test [1] (setting [34]) is 88.8% (active); in test [1] (setting [35]), 92% (active).

For `CC1(C)O[C@@H]2C[C@H]3[C@@H]4CCC5=CC(=O)C=C[C@]5(C)[C@]4(F)[C@H](O)C[C@]3(C)[C@@]2(C(=O)CO)O1`, the viability in test [1] (setting [4]) is 108%; in test [1] (setting [5]), 124%; in test [1] (setting [6]), 97.2% (active); in test [1] (setting [7]), 122%; in test [1] (setting [8]), 116%; in test [1] (setting [9]), 123%. Also, the viability in test [1] (setting [10]) was 101%; in test [1] (setting [11]), 116%; in test [1] (setting [12]), 106%; in test [1] (setting [13]), 117%; in test [1] (setting [14]), 96.8% (active); in test [1] (setting [15]), 110%. In addition, the viability is 105% in test [1] (setting [16]); 122% in test [1] (setting [17]); 92.8% (active) in test [1] (setting [18]); 107% in test [1] (setting [19]); 108% in test [1] (setting [20]); 120% in test [1] (setting [21]). Further, the viability was 92.1% (active) in test [1] (setting [22]); 110% in test [1] (setting [23]); 105% in test [1] (setting [24]); 114% in test [1] (setting [25]); 90.6% (active) in test [1] (setting [26]); 106% in test [1] (setting [27]). Further, the viability was 109% in test [1] (setting [28]); 108% in test [1] (setting [29]); 84% (active) in test [1] (setting [30]); 97.8% (active) in test [1] (setting [31]); 109% in test [1] (setting [32]); 99.9% (active) in test [1] (setting [33]). Moreover, the values for the viability in test [1] (setting [34]) and in test [1] (setting [35]) were 78.5% (active) and 90.4% (active), respectively.

As for `C=C1/C(=C/C=C2\CCC[C@@]3(C)[C@H]2CC[C@H]3[C@H](C)/C=C/[C@@H](C)C(C)C)C[C@H](O)C[C@@H]1O`, the viability is 99.9% (active) in test [1] (setting [4]); 95% (active) in test [1] (setting [5]); 101% in test [1] (setting [6]); 100% in test [1] (setting [7]); 97.2% (active) in test [1] (setting [8]); 100% (active) in test [1] (setting [9]). The viability is 105% in test [1] (setting [10]); 99.9% (active) in test [1] (setting [11]); 94% (active) in test [1] (setting [12]); 104% in test [1] (setting [13]); 105% in test [1] (setting [14]); 102% in test [1] (setting [15]). Further, the viability in test [1] (setting [16]) is 103%; in test [1] (setting [17]) it was 100%; in test [1] (setting [18]) it was 102%; in test [1] (setting [19]), 102%; in test [1] (setting [20]), 97.1% (active); in test [1] (setting [21]), 100%. The viability in test [1] (setting [22]) is 105%; in test [1] (setting [23]) it was 101%; in test [1] (setting [24]), 96.7% (active); in test [1] (setting [25]) it was 96.6% (active); in test [1] (setting [26]), 107%; in test [1] (setting [27]) it was 104%. In addition, the viability in test [1] (setting [28]) is 101%; in test [1] (setting [29]), 102%; in test [1] (setting [30]), 98.4% (active); in test [1] (setting [31]), 103%; in test [1] (setting [32]) it was 120%; in test [1] (setting [33]), 111%. Besides, the viability in test [1] (setting [34]) is 111%; in test [1] (setting [35]) it was 103%.

Take `C[C@]12CC[C@@H]3c4ccc(OC(=O)c5ccccc5)cc4CC[C@H]3[C@@H]1CC[C@@H]2O`: the luciferase signal in test [2] is 56 AU.

`Cn1nnnc1SCC1=C(C(=O)O)N2C(=O)[C@@H](NC(=O)[C@H](OC=O)c3ccccc3)[C@H]2SC1`: in test [2], the luciferase signal is 16 AU.

Turning to `CC(=O)O[C@@H]1C=C[C@@]2(C)C(C[C@@H](OC(C)=O)[C@@]3(C)C4=CC(=O)O[C@@H](c5ccoc5)[C@]4(C)CCC23)C1(C)C` (stereo partly drawn), in test [2], the luciferase signal was 20 AU.

For `O=c1c(O)c(-c2ccccc2)oc2cccc(O)c12`, in test [2], the luciferase signal is 60 AU.

Take `CN[C@@H]1[C@H](O[C@H]2[C@H](O[C@H]3[C@H](O)[C@@H](O)[C@H](N=C(N)N)[C@@H](O)[C@@H]3N=C(N)N)O[C@@H](C)[C@]2(O)C=O)O[C@@H](CO)[C@H](O)[C@H]1O`: the remaining NAD in test [3] is 10 nM. For the same compound, the luciferase signal in test [2] was 80 AU.

For the compound `C/C=C(/C)C(=O)O[C@H]1[C@H](OC(C)=O)[C@]2(CO)[C@H](O)C[C@]3(C)C(=CC[C@@H]4[C@@]5(C)CC[C@H](O[C@@H]6O[C@H](C(=O)O)[C@@H](O[C@@H]7O[C@H](CO)[C@@H](O)[C@H](O)[C@H]7O)[C@H](O)[C@H]6O[C@@H]6O[C@H](CO)[C@@H](O)[C@H](O)[C@H]6O)[C@](C)(CO)[C@@H]5CC[C@]43C)[C@@H]2CC1(C)C`, the luciferase signal in test [2] was 276 AU.

As to `CC(=O)O[C@H]1CC[C@]2(C)[C@H]3CC=C4[C@@H]5CC(C)(C)CC[C@]5(C)CC[C@@]4(C)[C@]3(C)CC[C@H]2C1(C)C`, in test [2], the luciferase signal was 64 AU.

For the compound `CC(=O)[C@@]12O[C@](C)(c3ccccc3)O[C@@H]1C[C@H]1[C@@H]3CCC4=CC(=O)CC[C@]4(C)[C@H]3CC[C@@]12C`, the remaining NAD in test [3] was 10 nM. Moreover, in test [2], the luciferase signal is 76 AU.

In the case of `C[C@@H]1O[C@@H]1P(=O)(O)O`, in test [3], the remaining NAD is 10 nM. Also, the luciferase signal in test [2] was 76 AU.

For `C[C@H]1C[C@@H]2[C@H]([C@@H](O)C[C@@]3(C)[C@H]2CC[C@]3(O)C(=O)COC(=O)CCC(=O)O)[C@@]2(C)C=CC(=O)C=C12`, the remaining NAD in test [3] is 10 nM. In addition, in test [2], the luciferase signal was 72 AU.

Turning to `CC[C@H](/C=C/[C@@H](C)[C@H]1CC[C@H]2[C@@H]3CCC4=CC(=O)CC[C@]4(C)[C@H]3CC[C@]12C)C(C)C`, in test [2], the luciferase signal was 56 AU.

Turning to `CC(C)CCC[C@@H](C)[C@H]1CC[C@H]2[C@@H]3CC=C4CC(=O)CC[C@]4(C)[C@H]3CC[C@]12C`, the luciferase signal in test [2] was 20 AU.

Turning to `COC(=O)C[C@H]1C(C)(C)C(=O)[C@@H]2CC3C4=CC(=O)O[C@@H](c5ccoc5)[C@]4(C)CCC3[C@@]1(C)C2=O` (stereo partly drawn), the luciferase signal in test [2] was 24 AU.
